# Compound activity as filed in PubChem BioAssay.
# Autofluor counter = compound fluorescence in toxin protease inhibitor counterscreen; AID 624483; compound autofluorescence counterscreen, microsphere flow cytometry; stronger effect = higher value; fluorescence intensity (test concentration not listed); hit rate 3.1% among 360,000; in the data active = fluorescence intensity above about 16000; inconclusive = no clear call, values can overlap the other calls
# 3CLpro inhibitor = SARS-CoV 3CLpro protease inhibition | hit rate 0.14% among 290,000 | inhibition, % at 6 µM | recombinant SARS-CoV 3CLpro, quenched FRET peptide cleavage | P0C6X7; in the data active = inhibition above about 12%
# BoNT F protease = inhibitors of Botulinum neurotoxin F light chain protease. Multiplex microsphere protease cleavage assay, flow cytometry. inhibition, % at 10 µM. hit rate 0.22% among 360,000. AID 588497; in the data active = inhibition above about 35%, passing the limit was not always enough; inconclusive = no clear call, values can overlap the other calls; also: plate controls were buffer without enzyme for full effect and enzyme alone for no effect
# CCHF vOTU inh-1 = CCHFV vOTU protease inhibition | Pep-AMC fluorescence | inhibition, % at 11.5 µM | hit rate 0.55% among 370,000 | AID 651958; also: 0% = vehicle wells with enzyme and 100% = no enzyme wells
# Anthrax LF inh2 = anthrax lethal factor protease inhibition. hit rate 0.12% among 360,000. inhibition, % at 10 µM. AID 588501. multiplex microsphere protease cleavage assay, LF. P15917; in the data active = inhibition above about 30%; inconclusive = no clear call, values can overlap the other calls; also: plate controls were buffer without enzyme for full effect and enzyme alone for no effect
# Target sequence (P15917 whole entry, looked up): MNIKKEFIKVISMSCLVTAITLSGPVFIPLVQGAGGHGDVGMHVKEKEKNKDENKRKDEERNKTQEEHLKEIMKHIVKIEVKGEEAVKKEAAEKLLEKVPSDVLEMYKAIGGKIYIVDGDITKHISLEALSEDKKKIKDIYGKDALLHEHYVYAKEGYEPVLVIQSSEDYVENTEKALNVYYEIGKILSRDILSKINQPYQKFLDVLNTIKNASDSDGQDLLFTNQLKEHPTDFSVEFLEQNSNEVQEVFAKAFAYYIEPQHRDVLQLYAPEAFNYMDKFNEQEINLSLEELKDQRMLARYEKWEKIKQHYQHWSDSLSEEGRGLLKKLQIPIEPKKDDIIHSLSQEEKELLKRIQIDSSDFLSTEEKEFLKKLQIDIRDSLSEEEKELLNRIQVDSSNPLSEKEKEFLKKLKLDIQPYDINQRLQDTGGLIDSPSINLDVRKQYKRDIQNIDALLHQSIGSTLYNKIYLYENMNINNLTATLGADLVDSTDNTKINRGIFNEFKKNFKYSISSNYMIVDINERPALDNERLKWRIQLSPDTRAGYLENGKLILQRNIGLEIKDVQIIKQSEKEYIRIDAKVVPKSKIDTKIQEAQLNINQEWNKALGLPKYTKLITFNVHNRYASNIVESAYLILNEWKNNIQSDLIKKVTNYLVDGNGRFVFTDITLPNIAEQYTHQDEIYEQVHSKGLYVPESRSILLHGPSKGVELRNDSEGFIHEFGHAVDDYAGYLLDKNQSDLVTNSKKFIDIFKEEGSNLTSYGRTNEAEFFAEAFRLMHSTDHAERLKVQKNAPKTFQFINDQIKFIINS
# BoNT-A LC inh2 = BoNT A light chain protease inhibition; multiplex microsphere protease substrate cleavage, flow cytometry; inhibition, % at 10 µM; hit rate 0.17% among 360,000; AID 588499; in the data active = inhibition above about 30%; inconclusive = no clear call, values can overlap the other calls; also: plate controls were buffer without enzyme for full effect and enzyme alone for no effect
# CCHF vOTU inh-2 = confirmation of CCHF virus vOTU protease inhibitors; shares compounds with CCHF vOTU inh-1; Recombinant CCHFV vOTU, Pep-AMC fluorescence; inhibition, % at 11.5 µM; hit rate 17% among 1,900
# The depositor's hits bear a star; ? = inconclusive; nt = no result shown; ! = a repeat was not active. Sampled rows, rich in hits. Any-hit rate of the full collection: about 3.9%. Rule as the data show it, unless noted: active = inhibition above about 30%; inactive = the rest.
SMILES,Autofluor counter,3CLpro inhibitor,BoNT F protease,CCHF vOTU inh-1,Anthrax LF inh2,BoNT-A LC inh2,CCHF vOTU inh-2
CCOc1ccc(S(=O)(=O)Nc2cc(SCC(=O)O)c(O)c3ccccc23)cc1,3108,7,1,101*,-12,-2,77*
Nc1ccn([C@@H]2O[C@H](C(=O)N3CCN(C(=O)N4CCCCC4)CC3)[C@@H](O)[C@H]2O)c(=O)n1,nt,nt,nt,-13,nt,nt,nt
O=C(NC1CCCCC1)C1c2ccccc2OCC(=O)N1CCc1ccccc1 (stereo not drawn),5748,nt,1,-8,0,-1,nt
COc1ccc(NC(=O)CCNC(=O)c2ccc([N+](=O)[O-])cc2)cc1S(=O)(=O)N1CCCCC1,4687,nt,3,-4,4,3,nt
CN(CC(=O)Nc1ccc(F)c(F)c1F)C(=O)c1n[nH]c(=O)c2ccccc12,8240,nt,0,9,0,-1,nt
Cc1ccc(CNC(=O)c2c(C)cc(=O)oc2C)cc1,10776,-3,3,10,-3,-1,nt
CC1CCCC(NC(=O)COC(=O)c2ccc([N+](=O)[O-])s2)C1C (stereo not drawn),8091,nt,-3,66*,-3,-2,61*
CCC(=O)N/N=C/c1ccc(-c2ccc([N+](=O)[O-])cc2)o1,3492,5,-12,8,2,2,nt
CCCCNC1=CC(=O)C(=O)c2ccccc21,4530,4,2,35*,1,0,68*
O=C(CCN1C(=O)COc2ccccc21)NCc1ccco1,10601,2,-12,-10,-3,-2,nt
CCOC(=O)N1CCN(C(=O)c2cccn3c(=O)c4cc(Br)ccc4nc23)CC1,4184,-2,-1,-24,-7,1,nt
CNCc1ccccc1Sc1cc(O)ccc1O,1905,0,-11,30*,-5,0,4
c1ccc2oc(NC3=NCN(C4CCCCC4)CN3)nc2c1,nt,2,nt,1,nt,nt,nt
CCOc1ccc(NC(=O)c2ccc3c(c2)OCCO3)cc1S(=O)(=O)N(CC)CC,4003,nt,-6,32*,2,1,-16
COc1nc(N)nc2c1ncn2C1OC(CO)CC1O (stereo not drawn),3722,nt,-1,2,1,0,nt
Cc1cccc(NC(=O)COC(=O)CCc2c[nH]c3ccccc23)c1C,6450,nt,0,-7,0,0,nt
COc1ccc(OC)c(C(=O)COC(=O)c2c(OC)cccc2OC)c1,3562,-4,7,7,-4,0,nt
C=CC[C@@H](CC(=O)N(CCO)Cc1ccccc1)C(=O)N[C@@H](COC(=O)[C@H](CC=C)CC(=O)OC(C)(C)C)Cc1c[nH]c2ccccc12,3289,nt,-2,39*,-2,0,15
Cc1ccc([C@H]2C[C@@H](O)[C@H](n3cc(-c4ccc(F)cc4)nn3)CN2C(=O)C2CCCCC2)cc1,3482,nt,-2,31*,0,0,4
CCOc1ccc(C(=O)C(C)OC(=O)C2CCN(c3ccc(C(F)(F)F)cn3)CC2)cc1 (stereo not drawn),6364,nt,4,35*,2,4,10
CN(/N=C/C=C/c1ccccc1)c1cc(=O)n(C)c(=O)[nH]1,10469,-3,0,32*,-1,1,15
CC1=C(C(=O)N2CCOCC2)CC(CC(=O)NCCN2CCOCC2)C(=O)N1Cc1ccccc1 (stereo not drawn),2937,nt,-4,30*,-2,0,-25
Oc1ccc(NCc2cccs2)cc1,3738,0,-1,88*,-14,-3,-5
CCc1ccc(OCC(=O)OCC(=O)NC2CCCC(C)C2C)cc1 (stereo not drawn),3972,nt,-8,10,-1,0,nt
O=C1CCCC/C1=C\Nc1ccc(O)cc1,10964,3,-2,35*,-6,-1,2
SMILES,Autofluor counter,3CLpro inhibitor,BoNT F protease,CCHF vOTU inh-1,Anthrax LF inh2,BoNT-A LC inh2,CCHF vOTU inh-2
Cc1ccc(N2CSC3=C(C#N)C(c4cccs4)CC(=O)N3C2)cc1 (stereo not drawn),4262,-1,17,16,-1,1,nt
C=CCC[C@H](Cc1ccc(F)cc1)C(=O)OC[C@@H](Cc1c[nH]c2ccccc12)NC(=O)[C@@H](CC=C)CC(=O)N[C@@H](CO)Cc1ccccc1,2857,nt,-5,32*,1,0,11
Cc1ccc(S(=O)(=O)NN=C(c2ccccc2)c2cccs2)cc1,3716,nt,-4,32*,-7,0,-3
N#CC(c1ccccc1)C(CC(=NO)c1ccccc1)c1ccccc1 (stereo not drawn),3802,nt,0,5,3,0,nt
COc1cc(CCNC2=CC(=O)c3ncccc3C2=O)ccc1O,3136,nt,-21,74*,-12,-1,78*
O=C1c2cc(CO)cc(O)c2C(=O)c2c(O[C@@H]3OC(CO)[C@@H](O)[C@@H](O)[C@@H]3O)cccc21 (stereo partly drawn),4061,nt,-7,0,-13,0,nt
Cc1nnc(N/N=C\c2ccc(-c3ccccc3[N+](=O)[O-])o2)n1N,2097,4,22,101*,-2,2,7
CCCCCCCCCCOC(=O)Cn1c(COc2ccccc2)[n+](C)c2ccccc21,3843,-1,-23,30*,2,-4,23
CN(C)S(=O)(=O)c1cccc(C(=O)N/N=C\c2ccccc2)c1,nt,nt,nt,-7,nt,nt,nt
Cc1ccc(NC(=O)N2CCCCC2)cc1[N+](=O)[O-],2983,2,4,-2,-6,1,nt
FC(F)(F)c1cc(C(F)(F)F)c2ccc(Oc3ccccc3)nc2n1,15838,3,-2,3,0,1,nt
CCN(CC)c1ccc(CNc2nc3ccccc3n2CCN2CCCCC2)cc1,4980,0,-8,30*,-7,-1,1
COc1ccc(OC)c(NC(=O)Nc2ccc(Cl)cc2)c1,6037,1,-2,nt,0,-1,nt
COc1c(C)cccc1C(=O)NC(=S)Nc1ccccc1N1CCCC1,6619,3,-10,50*,-4,-3,23
CN(C(=O)COC(=O)C1CCN(S(=O)(=O)c2cccs2)CC1)c1ccccc1,3713,6,0,1,-4,0,nt
CCOc1ccc(NC(=O)c2ccccc2NS(=O)(=O)c2ccc(F)cc2)c([N+](=O)[O-])c1,2623,8,17,30*,1,0,-4
CN1Cc2nnn(Cc3ccccc3)c2-c2cc(N3CCCC3)ccc2S1(=O)=O,nt,nt,nt,-5,nt,nt,nt
O=C1c2cccnc2C(O)N1Cc1ccc(F)cc1 (stereo not drawn),23014*,1,1,20,-5,0,nt
